Screens: PubChem, National Center for Advancing Translational Sciences (NCATS)
In the library only some 4.6% were active in any assay of this set; here they are far more common.
D1 PAM – potentiators of human D1 dopamine receptor; P21728; HEK293 TREx D1 cells, calcium flux, dopamine EC20 potentiation; potentiation, % at 10 µM; 360,000 tested, 0.036% active; in the data active = potentiation above about 30%
D1 agonist – activates the human D1 dopamine receptor | P21728 | HEK293 T-REx D1 cells, calcium flux, agonist mode | activation, % at 2 µM | 360,000 tested, 1% active | AID 504660
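Tetracycline-induced HEK293 TREx D1 cells, force-coupled to calcium signalling, were dye-loaded with a no-wash calcium kit. Compound was pin-added after a 10 s baseline. Fluorescence was read kinetically at 1 cycle/s for 180 s, with calcium rises flagged as agonism.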
TRHR PAM – TRH receptor (human) allosteric enhancement. P34981. enhancement, % at 2 µM. 360,000 tested, 0.66% active. TRHR cells, fluo-8 calcium fluorescence, EC20 TRH enhancement; in the data active = enhancement above about 30%
Target sequence (P34981 whole entry, looked up): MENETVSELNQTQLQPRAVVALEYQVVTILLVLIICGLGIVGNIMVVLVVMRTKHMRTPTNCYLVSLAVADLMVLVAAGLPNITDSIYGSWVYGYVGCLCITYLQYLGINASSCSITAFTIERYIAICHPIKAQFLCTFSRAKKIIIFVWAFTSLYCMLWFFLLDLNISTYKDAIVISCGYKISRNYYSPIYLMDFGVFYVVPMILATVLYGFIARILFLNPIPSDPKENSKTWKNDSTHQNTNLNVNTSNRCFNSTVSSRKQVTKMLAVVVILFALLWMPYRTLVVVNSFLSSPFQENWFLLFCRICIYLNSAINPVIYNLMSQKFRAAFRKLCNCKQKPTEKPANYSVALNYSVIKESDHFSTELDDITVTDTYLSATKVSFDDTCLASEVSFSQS
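TRHR-expressing cells loaded with fluo-8 calcium dye were read kinetically (ex 480/em 530) during compound addition, then stimulated with an EC20 of TRH (10 nM final). Enhancement of the Gq-mediated intracellular calcium response was scored.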
D1 antag – blocks dopamine activation of the human D1 receptor | HEK293 TREx D1 cells, calcium flux, dopamine EC80; active compounds read low | activity change, negative = inhibition, % at 10 µM | 360,000 tested, 3.2% active; in the data active = activity change below about -30%
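Allosteric or orthosteric antagonism assessed as attenuation of the calcium response to EC80 dopamine, added 180 s after compound, in induced HEK293 Trex D1 cells loaded with no-wash calcium dye.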
TRHR agonist – agonists of human TRH receptor; activation, % at 2 µM; 360,000 tested, 0.18% active; TRHR cells, calcium flux fluo-8, FDSS agonist mode; P34981
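Fluo-8-loaded TRHR cells; 10 s baseline, compound added, kinetic Ca2+ fluorescence read 1/s, agonist mode.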
A number is an active result; - = inactive; . = no result shown; ! = a repeat was not active. Rule as the data show it, unless noted: active = activation above about 30%; inactive = the rest.

SMILES | D1 PAM | D1 agonist | TRHR PAM | D1 antag | TRHR agonist
O=C(Nc1ccccc1)C1CC(=O)n2ncnc2N1 (stereo unspecified) | - | - | - | - | -
CCN(CC)c1ccc(NC(=O)c2cc(S(=O)(=O)N3CCc4ccccc43)cn2C)c(C)c1 | - | - | - | -34 | -
O=S(=O)(Nc1cccc(S(=O)(=O)N2CCOCC2)c1)c1ccc(Cl)s1 | - | - | - | - | -
CC1CCCCN1C(=O)CSc1nc(-c2ccccc2)cn1N (stereo unspecified) | - | - | - | - | -
COc1ccc2[nH]c(=O)c(CN(CCCN3CCOCC3)C(=O)NCc3ccccc3)cc2c1 | - | - | - | -37 | -
COc1cccc(-c2csc(N3CCN(C(=S)Nc4ccccc4Cl)CC3)n2)c1 | - | - | - | - | -
CN(C)CCCNS(=O)(=O)c1cc(Cl)ccc1Cl | - | - | - | - | -
Cc1cccc(Cn2nc(C(C)(C)C)cc2C(=O)Nc2ccc(F)cc2)c1 | - | - | - | - | -
COc1ccc(CNc2nc(-c3ccco3)nn2C(=O)c2ccccc2C)cc1 | - | - | - | -36 | -
Cc1noc(C)c1C(=O)OCC(=O)N(C)C1CCS(=O)(=O)C1 (stereo unspecified) | - | - | - | -80 | -
CCN(CC)c1cc2nonc2c2nonc12 | - | - | - | - | -
CCOc1ccc(NC(=O)Cn2nc(Cc3ccncc3)c3ccccc3c2=O)cc1 | - | - | 38 | - | -
CN(C)CCCNS(=O)(=O)c1ccc(N2CCC(c3ccc(Cl)cc3)=N2)cc1 | - | 42.3 | - | - | -
CN(CCOc1ccc(Cl)cc1)C(=O)c1ccc(S(=O)(=O)N2CCOCC2)cc1 | - | - | - | -39 | -
CCn1c(C)nnc1SCC(=O)Nc1ccccc1OC | - | - | - | - | -
Cc1ccc2c(C)c(C(=O)Nc3c(C)n(C)n(-c4ccccc4)c3=O)oc2c1C | - | - | - | -37 | -
CCc1ccc(Nc2n[n+](-c3ccccc3)c(-c3c(Cl)cccc3Cl)s2)cc1 | - | 93 | - | -69 | -
CCC1(c2ccc(F)cc2)NC(=O)N(CC(=O)N(CCC#N)c2ccccc2)C1=O (stereo unspecified) | - | - | 31 | - | -
CCn1c(COc2cccc(C)c2)nc2ccccc21 | - | - | - | -32! | -
COCCCNC(=O)c1c(NC(=O)Cc2coc3cc(C)ccc23)sc2c1CCCC2 | - | - | - | -65.9 | -
COc1cccc(N2CC(C(=O)Nc3nnc(SCc4ccccn4)s3)CC2=O)c1 (stereo unspecified) | - | - | - | - | -
COCC(=O)Nc1nnc(-c2ccc(C(C)(C)C)cc2)s1 | - | 34 | - | - | -
COc1ccccc1N1CCN(/N=C\c2sccc2C)CC1 | - | - | - | -43.1 | -
O=C(Nc1cccc(F)c1)c1cc(S(=O)(=O)N2CCOCC2)cs1 | - | - | - | -84 | -
COc1cc(CN2CCN(S(=O)(=O)c3ccccc3)CC2)cc(OC)c1O | - | - | - | -61 | -
SMILES | D1 PAM | D1 agonist | TRHR PAM | D1 antag | TRHR agonist
CN1CCN(C(=O)c2ccc(Cl)cc2)CC1 | - | - | 33 | - | -
COc1ccccc1CN(CC(=O)NCc1ccc2c(c1)OCO2)C(=O)c1csnn1 | - | - | - | - | -
Cc1ccc(S(=O)(=O)CCC(=O)c2cccc([N+](=O)[O-])c2)cc1 | - | - | - | -32 | -
CSC1=NC2C(N1)N(C)C(=O)N2C (stereo unspecified) | - | - | 39 | - | -
COc1ccc(NC(=O)c2sc3nc4c(c(-c5ccc(OC)cc5)c3c2N)C(=O)CC(C)(C)C4)cc1 | - | - | - | -35.9 | -
COCCCNCCOc1ccccc1-c1ccccc1 | - | - | - | -44 | -
COc1ccc(NC(=O)CCN2CCN(C/C=C/c3ccccc3)CC2)cc1 | - | - | - | - | -
Cc1nc(CC(=O)Nc2cccc(C)c2C)cs1 | - | - | - | - | -
CCN(C(=O)COC(=O)c1c(C)noc1C)C1CCS(=O)(=O)C1 (stereo unspecified) | - | - | - | - | -
Cc1ccc(C(=O)NCc2ccco2)cc1[N+](=O)[O-] | - | - | - | -37 | -
COc1ccc(C2c3c4c(n(C)c3CCN2C)CCN(C)C4c2ccc(OC)cc2)cc1 (stereo unspecified) | - | - | - | -31 | -
CCOC(=O)C1CCCN(S(=O)(=O)Cc2ccccc2)C1 (stereo unspecified) | - | - | - | -64.0 | -
O=C(N/N=C1/CCSC1)c1cc(Br)ccc1O | - | - | - | -40 | -
Cc1ccc(/C=C2\Oc3c(ccc(O)c3CN3CCN(C)CC3)C2=O)cc1 | - | 40 | - | - | -
COc1ccc(CCNC(=O)c2ccc(Cn3c(=O)[nH]c4cc(OC)c(OC)cc4c3=O)cc2)cc1OC | - | - | - | -35 | -
Cc1cc(C)c(NC(=O)CSc2nc3ncc(Cl)cc3[nH]2)c(C)c1 | - | - | - | - | -
COC(=O)COc1cccc(/C=N/NC(=O)CCSc2ccccc2)c1 | - | - | - | -34 | -
O=[N+]([O-])c1cc(Cl)cc(/C=N/Nc2nc3ccccc3s2)c1O | - | - | - | -50 | -
O=C(C1CCCCN1S(=O)(=O)c1ccccc1[N+](=O)[O-])N1CCOCC1 (stereo unspecified) | - | - | - | - | -
CCOc1ccc(NC(=O)CC2C(=O)N(c3ccccc3)C(=O)N2Cc2ccco2)cc1 (stereo unspecified) | - | - | - | -42.4 | -
O=c1[nH][nH]cc1C=Nc1ccc(Oc2ccccc2)cc1 | - | - | - | - | -
NS(=O)(=O)c1ccc(CCNC(=O)C2CCN(S(=O)(=O)c3ccccc3)CC2)cc1 | - | - | - | - | -
Cc1cc(C(=O)OCC(=O)Nc2cc(S(=O)(=O)N(C)C)ccc2C)c(C)o1 | - | - | - | - | -
COCCn1c(SCC(=O)N2CCCC2)nnc1C(C)C | - | - | - | - | -
O=C(NCc1ccccc1Cl)C1CCCN(c2nc3ccccc3n3cccc23)C1 (stereo unspecified) | - | - | - | - | -
SMILES | D1 PAM | D1 agonist | TRHR PAM | D1 antag | TRHR agonist
COc1cccc(OCc2cc(C(=O)N(Cc3ccccc3)CC3CC3)no2)c1 | - | 48 | - | - | -
COc1ccc2c(c1)[C@H]1[C@H](CO2)[C@H](c2ccccc2)[C@]2(C)C(=O)Nc3cc(OC)c(OC)cc3C(=O)N12 | - | - | - | - | -
CN1CCc2c(sc(NC(=O)c3cc4cc([N+](=O)[O-])ccc4s3)c2C(N)=O)C1 | - | - | - | - | -
CC(C)CC(=O)n1nc(-c2cccnc2)nc1NCc1ccc(F)cc1 | - | - | - | - | -
CCN(CCNC(=O)CS(=O)(=O)Cc1nc(-c2cccc(OC)c2)oc1C)c1ccccc1 | - | - | - | - | -
COC(=O)c1ccc(NC(=O)CC2C(=O)N(c3ccccc3)C(=O)N2Cc2ccco2)cc1 (stereo unspecified) | - | - | - | - | -
